Source: PubChem BioAssay (Tox21)
Results filed as inconclusive are left out. A call without a number means that no potency is given here. Values without a mark were called inactive. The source made the active and inactive calls. Calls follow the shape of the dose curve; as a rule, active = well fitted cell-killing curve with a large enough effect in the repeat runs; inconclusive = weak or mixed curves, or effect the other way; inactive = flat fitted curve, though single readings scatter.

Assays:
[1] = cAMP Responsive Elements (CRE) small molecule antagonists, cell-based qHTS assay: qHTS cell viability counter screen (AID 2060913); also: nearly all actives have a fitted effect of over 40% in size
Procedure, shortened: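 Cytotoxicity read in the same wells as the CRE-bla HEK293T antagonist assay: after 3 h compound with 0.25 uM NKH477 final and 2 h beta-lactamase substrate, CellTiter-Glo luminescence measured.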

[2] = cAMP Responsive Elements (CRE) small molecule agonists, cell-based qHTS assay: qHTS cell viability counter screen (AID 2060914); also: nearly all actives have a fitted effect of over 50% in size
Procedure, shortened: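 Luminescence read-out (CellTiter-Glo, 30 min RT) of ATP-based viability in CRE-bla HEK 293T cells, run in the same wells as the β-lactamase reporter assay after 3 h compound treatment at 37 °C.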

| Compound | Potency [1] | Potency [2] | viability change, negative = cytotoxic [1] | activity change, negative = cytotoxicity [2] |
| --- | --- | --- | --- | --- |
| CCOc1ccc(NC(=O)CC(C)O)cc1 (stereo not drawn) | inactive | inactive | – | – |
| O=C(Cl)c1c(Cl)cccc1Cl | inactive | inactive | – | – |
| O=C1[C@@H]2[C@H]3CC[C@H](C3)[C@@H]2C(=O)N1CCCCN1CCN(c2ncccn2)CC1 | inactive | inactive | – | – |
| CC(=O)c1cnccn1 | inactive | inactive | – | – |
| Cc1ccc(-c2ccccc2)cc1 | inactive | inactive | – | – |
| Cc1c(C(=O)NCCO)[n+](=O)c2ccccc2n1[O-] | inactive | inactive | – | – |
| CCOC(=O)NCCOc1ccc(Oc2ccccc2)cc1 | inactive | inactive | – | – |
| CC(=O)c1ccc2c(c1)N(CCCN(C)C)c1ccccc1S2 | inactive | inactive | – | – |
| CCOCCOCCO | inactive | inactive | – | – |
| COc1cc(C=C2CCC/C(=C\c3ccc(O)c(OC)c3)C2=O)ccc1O | inactive | inactive | – | – |
| CN(C)CCN(Cc1ccccc1)c1ccccn1 | inactive | inactive | – | – |
| O=C(O)CCC(=O)C(=O)O | inactive | inactive | – | – |
| CCCCCCCCCCCCN1CCOCC1 | inactive | inactive | – | – |
| Nc1ncnc(Nc2ccccc2)n1 | inactive | inactive | – | – |
| CC(=O)OC[C@H]1O[C@@](COC(C)=O)(O[C@H]2O[C@H](COC(C)=O)[C@@H](OC(C)=O)[C@H](OC(C)=O)[C@H]2OC(C)=O)[C@@H](OC(C)=O)[C@@H]1OC(C)=O | inactive | inactive | – | – |
| CN(C)CCOC1=Cc2ccccc2Sc2ccc(Cl)cc21 | inactive | inactive | – | – |
| O=c1[nH]cnc2ccccc12 | inactive | inactive | – | – |
| C(=C\c1ccccc1)/c1ccccc1 | inactive | inactive | – | – |
| CC(=O)CC/C=C(\C)CC/C=C(\C)CC/C=C(\C)CCC=C(C)C | inactive | inactive | – | – |
| CC(C)CCOC(=O)c1ccccc1 | inactive | inactive | – | – |
| COc1ccc(-c2coc3cc(O)ccc3c2=O)cc1 | inactive | inactive | – | – |
| CCCC(=O)O[C@]1(C(=O)CC)CC[C@H]2[C@@H]3CCC4=CC(=O)CC[C@]4(C)[C@H]3[C@@H](O)C[C@@]21C | inactive | inactive | – | – |
| O=c1c(O)c(O)c1=O | inactive | inactive | – | – |

| Compound | Potency [1] | Potency [2] | viability change, negative = cytotoxic [1] | activity change, negative = cytotoxicity [2] |
| --- | --- | --- | --- | --- |
| CC1(C)O[C@@H]2[C@@H](CO[C@@]3(COS(N)(=O)=O)OC(C)(C)O[C@@H]23)O1 | inactive | inactive | – | – |
| c1cnc2cc3c(cc2n1)C1CNCC3C1 | inactive | inactive | – | – |
| C=C(C)CCO | inactive | inactive | – | – |
| CCCOc1ccc2nc(NC(=O)OC)[nH]c2c1 | inactive | inactive | – | – |
| CC(C)OC(=O)C(C)N(C(=O)c1ccccc1)c1ccc(F)c(Cl)c1 (stereo not drawn) | inactive | inactive | – | – |
| CCCCCCCCCCCCCCCCCCOCCO | – | – | -9.04% [at 18.9 µM] | -6.34% [at 18.9 µM] |
| Nc1ccc(O)c(C(=O)O)c1 | inactive | inactive | – | – |
| CC/C=C\C/C=C\C/C=C\CCCCCCCC(=O)OCC | inactive | inactive | – | – |
| O=C(CCCN1CCC(O)(c2ccc(Cl)cc2)CC1)c1ccc(F)cc1 | inactive | inactive | – | – |
| CC(C)N(c1ccccc1)C(C)C | inactive | inactive | – | – |
| Cc1occc(=O)c1O | inactive | inactive | – | – |
| [Cl][Sc]([Cl])[Cl] | inactive | inactive | – | – |
| CN(Cc1cc(Br)cc(Br)c1N)C1CCCCC1 | inactive | inactive | – | – |
| CC(CN1CC(=O)NC(=O)C1)N1CC(=O)NC(=O)C1 (stereo not drawn) | inactive | inactive | – | – |
| C=C(C)C(=O)OCCCCCCCCCCCCCCCCCC | – | – | 12.4% [at 18.9 µM] | 2.15% [at 18.9 µM] |
| O=C(O)C(=O)O | inactive | inactive | – | – |
| C=CCOc1cc(Cl)ccc1C(=O)NCCN(CC)CC | inactive | inactive | – | – |
| Oc1ccccc1 | inactive | inactive | – | – |
| O=C1OCCO1 | inactive | inactive | – | – |
| NC(=O)c1ncn([C@@H]2O[C@H](CO)[C@@H](O)[C@H]2O)n1 | inactive | inactive | – | – |
| CCN1CCN(C(=O)N[C@@H](C(=O)N[C@@H]2C(=O)N3C(C(=O)O)=C(CSc4nnnn4C)CS[C@H]23)c2ccc(O)cc2)C(=O)C1=O | inactive | inactive | – | – |
| Nc1cc(Cl)cc(S(=O)(=O)O)c1O | inactive | inactive | – | – |
| CCCCCCCCCO | inactive | inactive | – | – |

| Compound | Potency [1] | Potency [2] | viability change, negative = cytotoxic [1] | activity change, negative = cytotoxicity [2] |
| --- | --- | --- | --- | --- |
| CNC[C@H](O)c1ccc(O)c(O)c1 | inactive | inactive | – | – |
| COCCCOc1cc(C[C@@H](C[C@H](N)[C@@H](O)C[C@H](C(=O)NCC(C)(C)C(N)=O)C(C)C)C(C)C)ccc1OC | inactive | inactive | – | – |
| O=C(O)C(c1ccc(Cl)cc1)c1ccc(Cl)cc1 | inactive | inactive | – | – |
| O=C(O)CCSCCC(=O)O | inactive | inactive | – | – |
| CC(=O)[C@@]1(O)CC[C@H]2[C@@H]3C[C@H](C)C4=CC(=O)CC[C@]4(C)[C@H]3CC[C@@]21C | inactive | inactive | – | – |
| CC[C@H]1OC(=O)[C@H](C)[C@@H](O[C@H]2C[C@@](C)(OC)[C@@H](O)[C@H](C)O2)[C@H](C)[C@@H](O[C@@H]2O[C@H](C)C[C@H](N(C)C)[C@H]2O)[C@](C)(OC)C[C@@H](C)C(=O)[C@H](C)[C@@H](O)[C@]1(C)O | inactive | inactive | – | – |
| CC(=O)OC(C)c1ccccc1 (stereo not drawn) | inactive | inactive | – | – |
| Nc1c2ccccc2nc2ccccc12 | inactive | inactive | – | – |
| Cc1ccc(C(C)(C)C)cc1 | inactive | inactive | – | – |
| Nc1ccc(-c2ccc(F)cc2)cc1 | inactive | inactive | – | – |
| C=CN1CCCCCC1=O | inactive | inactive | – | – |
| C=C[Si]1(C)O[Si](C)(C=C)O[Si](C)(C=C)O[Si](C)(C=C)O1 (stereo not drawn) | inactive | inactive | – | – |
| CCOC(=O)CC(C)=O | inactive | inactive | – | – |
| C=COCC1CCC(COC=C)CC1 (stereo not drawn) | inactive | inactive | – | – |
| Cc1cc(C)c(C=O)c(C)c1 | inactive | inactive | – | – |
| Nc1ccc(Oc2ccc(Cl)cc2)cc1 | inactive | inactive | – | – |
| O=C(O)C(=O)Cc1ccccc1 | inactive | inactive | – | – |
| CC(C)CCCCCCCCCCCCCCC(=O)O | inactive | inactive | – | – |
| Brc1cc(Oc2cc(Br)c(Br)c(Br)c2Br)c(Br)c(Br)c1Br | inactive | inactive | – | – |
| C=C1C(=C/C=C2\CCC[C@]3(C)[C@@H]([C@H](C)/C=C/[C@@H](O)C4CC4)CC[C@@H]23)C[C@@H](O)C[C@@H]1O | inactive | inactive | – | – |
| O=C(COCCOCCOCC(=O)Nc1c(I)cc(I)c(C(=O)O)c1I)Nc1c(I)cc(I)c(C(=O)O)c1I | inactive | inactive | – | – |
| CO[Si](CCCNCCC[Si](OC)(OC)OC)(OC)OC | inactive | inactive | – | – |
| CCCCCCCCN(C)C | inactive | inactive | – | – |
